Reference: PubChem BioAssay AID1159580 (chemical genetic matrix, 2015)
Screen size: about 5,500 compounds; about 2,000 (36%) were called active. Roughly 18% stayed inconclusive and do not appear here. The list shows a part of the results. Unmarked numbers belong to inactive results. No stated cut-off is given here; in the data, active means normalized growth mostly below about 0.91 (no sharp cut-off); inconclusive means no clear call, values can overlap the other calls; inactive means mostly above about 0.92.

Assay: chemical genetic growth profiling, strain panel (AID 1159580);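 further: tested at 20 µM; growth read once vehicle control cultures reached saturation at 30 °C; 1 = growth at the plate median or of vehicle wells; lower values mean less growth of the strain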
Conditions: S. cerevisiae deletion strains, growth OD

SMILES: S=C(Nc1ccc(Cl)cc1Cl)N(c1cccc(Cl)c1)c1nc2ccccc2s1
- normalized growth (locus YAR019C, strain CDC15, hits give low values): 0.956
- normalized growth (locus YBL105C, strain PKC1, hits give low values): 0.96
- normalized growth (locus YBR135W, strain CKS1, hits give low values): 0.951
- normalized growth (locus YBR136W, strain MEC1, hits give low values): 0.962
- normalized growth (locus YBR160W, strain CDC28, hits give low values): 0.964
- normalized growth (locus YDL017W, strain CDC7, hits give low values): 0.96
- normalized growth (locus YDL028C, strain MPS1, hits give low values): 0.963
- normalized growth (locus YDL101C, strain DUN1, hits give low values): 0.987
- normalized growth (locus YDL108W, strain KIN28, hits give low values): 0.955
- normalized growth (locus YDL132W, strain cdc53, hits give low values): 0.967
- normalized growth (locus YDL214C, strain PRR2, hits give low values): 0.821
- normalized growth (locus YDR052C, strain DBF4, hits give low values): 0.964
- normalized growth (locus YDR054C, strain cdc34, hits give low values): 0.955
- normalized growth (locus YDR226W, strain ADK1, hits give low values): 0.954
- normalized growth (locus YDR477W, strain SNF1, hits give low values): 0.778
- normalized growth (locus YER123W, strain YCK3, hits give low values): 0.778
- normalized growth (locus YER133W, strain GLC7, hits give low values): 0.765
- normalized growth (locus YFL009W, strain cdc4, hits give low values): 0.951
- normalized growth (locus YFL029C, strain CAK1, hits give low values): 0.962
- normalized growth (locus YFR003C, strain YPI1, hits give low values): 0.961
- normalized growth (locus YFR019W, strain FAB1, hits give low values): 0.878
- normalized growth (locus YFR028C, strain CDC14, hits give low values): 0.949
- normalized growth (locus YGR040W, strain KSS1, hits give low values): 0.785
- normalized growth (locus YGR052W, strain FMP48, hits give low values): 0.846
- normalized growth (locus YGR092W, strain DBF2, hits give low values): 0.598
- normalized growth (locus YHR030C, strain SLT2, hits give low values): 0.674 (active)
- normalized growth (locus YHR079C, strain IRE1, hits give low values): 0.779
- normalized growth (locus YHR082C, strain KSP1, hits give low values): 0.871
- normalized growth (locus YHR205W, strain SCH9, hits give low values): 0.778
- normalized growth (locus YIL147C, strain SLN1, hits give low values): 0.963
- normalized growth (locus YJL095W, strain BCK1, hits give low values): 0.75
- normalized growth (locus YJL128C, strain PBS2, hits give low values): 0.933
- normalized growth (locus YJL157C, strain FAR1, hits give low values): 0.794
- normalized growth (locus YJR016C, strain ILV3, hits give low values): 0.955
- normalized growth (locus YJR066W, strain TOR1 (second series), hits give low values): 0.714
- normalized growth (locus YJR066W, strain TOR1, hits give low values): 0.777
- normalized growth (locus YKL048C, strain ELM1, hits give low values): 0.885
- normalized growth (locus YKL067W, strain YNK1, hits give low values): 0.835
- normalized growth (locus YKL101W, strain HSL1, hits give low values): 0.823
- normalized growth (locus YKL193C, strain SDS22, hits give low values): 0.957
- normalized growth (locus YKL203C, strain TOR2, hits give low values): 0.849
- normalized growth (locus YLR113W, strain HOG1, hits give low values): 0.743 (active)
- normalized growth (locus YLR133W, strain CKI1, hits give low values): 0.783
- normalized growth (locus YLR403W, strain SFP1, hits give low values): 0.664
- normalized growth (locus YML070W, strain DAK1, hits give low values): 0.795
- normalized growth (locus YMR001C, strain CDC5, hits give low values): 0.951
- normalized growth (locus YMR205C, strain PFK2 (second series), hits give low values): 0.82
- normalized growth (locus YMR277W, strain FCP1, hits give low values): 0.95
- normalized growth (locus YNL006W, strain LST8, hits give low values): 0.955
- normalized growth (locus YNL020C, strain ARK1, hits give low values): 0.763
- normalized growth (locus YNL161W, strain CBK1, hits give low values): 0.949
- normalized growth (locus YNL183C, strain NPR1, hits give low values): 0.817
- normalized growth (locus YNL207W, strain RIO2, hits give low values): 0.955
- normalized growth (locus YNL222W, strain SSU72, hits give low values): 0.963
- normalized growth (locus YNL307C, strain MCK1 (second series), hits give low values): 0.784
- normalized growth (locus YOL078W, strain AVO1, hits give low values): 0.957
- normalized growth (locus YOL136C, strain PFK27, hits give low values): 0.816
- normalized growth (locus YOR061W, strain CKA2, hits give low values): 0.712
- normalized growth (locus YOR119C, strain RIO1, hits give low values): 0.811
- normalized growth (locus YOR231W, strain MKK1, hits give low values): 0.809
- normalized growth (locus YOR329C, strain SCD5, hits give low values): 0.962
- normalized growth (locus YPL031C, strain PHO85, hits give low values): 0.734
- normalized growth (locus YPL153C, strain RAD53, hits give low values): 0.811
- normalized growth (locus YPL204W, strain HRR25, hits give low values): 0.719
- normalized growth (locus YPL209C, strain IPL1, hits give low values): 0.96
- normalized growth (locus YPL256C, strain CLN2, hits give low values): 0.791 (active)
- normalized growth (locus YPR025C, strain CCL1, hits give low values): 0.961
- normalized growth (locus YPR106W, strain ISR1, hits give low values): 0.961
- normalized growth (locus YPR111W, strain DBF20, hits give low values): 0.949
- normalized growth (strain NNK1, hits give low values): 0.951
- normalized growth (strain TSCII, hits give low values): 0.954
